This is a sample that favours compounds with a hit; in the whole collection about 1.8% have one here.
GSTO1 inh – GSTO1 inhibition, counter-screen for RBBP9 inhibitors | actives 1.1% (n = 300,000) | recombinant GSTO1, activity-based probe fluorescence polarization | inhibition, % at 5.96 µM;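 active means inhibition above the campaign mean inhibition plus 3 SD, cut at about 35% in these data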;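 further: 0% = GSTO1-1 with DMSO and 100% = wells lacking GSTO1-1 enzyme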
Fam108B counter – blocks mouse Fam108B hydrolase in RBBP9 counter-screen; recombinant Fam108B, FP-Rh probe fluorescence polarization; inhibition, % at 9.51 µM; actives 0.33% (n = 300,000); AID 1947;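 active means inhibition above the screen mean inhibition plus 3 SD, computed separately per campaign, cut at about 18% in these data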;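 further: inhibitors lower polarization as less probe binds the enzyme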
PAD4 inh – inhibitors of human PAD4 | Q9UM07 | recombinant PAD4, RCA probe fluorescence polarization | inhibition, % at 6.36 µM | actives 0.41% (n = 330,000) | AID 485272;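 active means percent inhibition above a cutoff equal to the mean of all tested compounds plus 3 SD, cut at about 15% in these data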;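 further: 0% = PAD4 with RCA probe and DMSO and 100% = probe without PAD4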
LYPLA1 counter – blocks human lysophospholipase 1, a PME1 counter-screen; recombinant LYPLA1, FP-Rh probe fluorescence polarization; inhibition, % at 5.9 µM; O75608; actives 0.16% (n = 320,000); AID 2174;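 active means inhibition above the mean of all tested compounds plus 3 SD, set per campaign, cut at about 14% in these data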;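 further: inhibitors block serine hydrolase probe labeling of LYPLA1 so polarization falls; 0% = enzyme with DMSO and 100% = wells lacking LYPLA1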
Target sequence (O75608 whole entry, looked up): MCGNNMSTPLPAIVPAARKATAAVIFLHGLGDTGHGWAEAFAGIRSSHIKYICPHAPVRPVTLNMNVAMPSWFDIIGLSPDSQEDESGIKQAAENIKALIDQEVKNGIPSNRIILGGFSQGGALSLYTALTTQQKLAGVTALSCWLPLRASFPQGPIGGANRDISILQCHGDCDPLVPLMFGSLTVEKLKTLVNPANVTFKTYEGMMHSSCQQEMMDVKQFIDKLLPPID
LYPLA2 counter – LYPLA2 (human) inhibition in PME1 counter-screen; O95372; recombinant LYPLA2, FP-Rh probe fluorescence polarization; inhibition, % at 5.9 µM; actives 0.38% (n = 320,000); AID 2177;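 active means inhibition above the screen-wide mean plus 3 SD, limit set per campaign, cut at about 26% in these data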;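 further: 0% = LYPLA2 with DMSO and 100% = wells lacking LYPLA2 enzyme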
PME-1 primary – PME-1 (human) inhibition. recombinant PME-1, FP-Rh probe fluorescence polarization. inhibition, % at 5.9 µM. actives 0.53% (n = 320,000). AID 2130;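 active means inhibition above the campaign mean of all compounds plus 3 SD, cut at about 26% in these data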;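 further: competitive labeling of PME-1 active site by serine hydrolase directed probe; 0% = PME-1 with DMSO and 100% = wells lacking PME-1 enzyme; inhibitors block probe labeling so polarization falls and inhibition rises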
Target sequence (Q9Y570 whole entry, looked up): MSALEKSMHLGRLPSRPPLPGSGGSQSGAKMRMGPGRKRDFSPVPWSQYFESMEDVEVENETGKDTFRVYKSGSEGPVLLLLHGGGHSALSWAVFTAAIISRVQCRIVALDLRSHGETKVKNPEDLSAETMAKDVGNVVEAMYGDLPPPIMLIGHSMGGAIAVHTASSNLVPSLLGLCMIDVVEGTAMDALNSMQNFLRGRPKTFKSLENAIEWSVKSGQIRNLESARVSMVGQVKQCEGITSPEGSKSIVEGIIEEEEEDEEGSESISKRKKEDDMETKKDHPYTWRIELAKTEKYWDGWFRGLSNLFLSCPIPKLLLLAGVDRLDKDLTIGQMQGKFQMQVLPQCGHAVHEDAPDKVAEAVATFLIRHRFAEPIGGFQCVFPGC
GSTO1 confirm – confirmation of human GSTO1 inhibitors. shares compounds with GSTO1 inh. recombinant GSTO1, probe fluorescence polarization. inhibition, % at 5.96 µM. actives 54% (n = 2,400);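 active means inhibition above the primary screen's cutoff, its mean inhibition plus 3 SD, cut at about 35% in these data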;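 further: loss of polarization as inhibitors block binding of rhodamine sulfonate ester activity probe; 0% = GSTO1 with DMSO and 100% = wells lacking GSTO1 enzyme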
LYPLA1 conf – LYPLA1 (human) inhibition, confirmation counter-screen | shares compounds with LYPLA1 counter | recombinant LYPLA1, FP-Rh probe fluorescence polarization | inhibition, % at 5.9 µM | actives 69% (n = 480);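 active means mean inhibition across replicates above the hit cutoff set in the primary screen, cut at about 15% in these data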;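 further: loss of FP-Rh probe labeling of LYPLA1 seen as lower polarization; 0% = LYPLA1 with DMSO and 100% = wells lacking LYPLA1 enzyme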
LYPLA2 conf – LYPLA2 (human) inhibition, confirmation counter-screen; shares compounds with LYPLA2 counter; recombinant LYPLA2, FP-Rh probe fluorescence polarization; inhibition, % at 5.9 µM; actives 72% (n = 1,100);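 active means mean inhibition across replicates above the hit cutoff set in the primary screen, cut at about 26% in these data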;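 further: blocked labeling of the enzyme by serine hydrolase FP-Rh probe lowers polarization; 0% = enzyme with DMSO and 100% = wells lacking LYPLA2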
PAD4 confirm – confirmation of human PAD4 inhibitors; recombinant PAD4, RCA probe fluorescence polarization; shares compounds with PAD4 inh; inhibition, % at 6.36 µM; actives 28% (n = 1,200);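 active means mean inhibition across replicates above the hit cutoff set by the earlier primary screen, cut at about 15% in these data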;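 further: inhibitors block active-site labeling by the probe so polarization falls; 0% = PAD4 with probe and DMSO and 100% = probe without PAD4 enzyme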
Starred values were filed as active, the others as inactive; . = not tested or not shown.

SMILES | GSTO1 inh | Fam108B counter | PAD4 inh | LYPLA1 counter | LYPLA2 counter | PME-1 primary | PAD4 confirm | others
CC(C)[C@H]1C(=O)N2CCC[C@H]2[C@]2(O)O[C@](NC(=O)[C@@H]3C=C4c5cccc6[nH]cc(c56)C[C@H]4N(C)C3)(C(C)C)C(=O)N12 | 59* | 17 | 29* | 2 | 6 | 9 | 2 | GSTO1 confirm=5
CCCNS(=O)(=O)c1ccc(OCC(=O)N2CCN(Cc3ccc4c(c3)OCO4)CC2)c(C)c1 | -6 | 2 | -2 | 3 | 2 | 9 | .
C[n+]1c(-c2ccccc2)sc2ccccc21 | 3 | -1 | 15* | 3 | 2 | 3 | 6
CC(=NCCc1c[nH]c2ccccc12)c1c(O)n(Cc2ccccc2)c(=O)[nH]c1=O | -6 | -2 | 1 | -2 | 31* | 5 | . | LYPLA2 conf=27*
COc1ccc(OCC#CCN2CCNCC2)cc1 | -1 | -2 | -2 | -1 | -4 | -1 | .
Cc1ccccc1NC(=S)NC(NC(=O)CF)C(Cl)(Cl)Cl (centres undefined) | 2 | -3 | 0 | 0 | 1 | 9 | .
COC(=O)C(O)(c1c[nH]c2ccccc12)C(F)(F)F (centres undefined) | -6 | 1 | -3 | 3 | 1 | -4 | .
C=CCn1c(O)c(C(C)=Nc2ccc(N(CC)CC)cc2)c(=O)[nH]c1=O | 14 | 0 | 19* | 0 | 2 | 3 | -7
Nc1ccncc1Cl | 6 | -3 | 0 | 3 | 0 | -3 | .
NP(=O)(OCC(F)(F)F)Oc1cccc2ccccc12 (centres undefined) | 0 | -3 | -4 | 0 | 0 | 15 | .
CCN(CC)c1ccc(N=Cc2c(O)n(-c3ccccc3)c(=O)[nH]c2=O)cc1 | 42* | 0 | 18* | 1 | 1 | 0 | 4 | GSTO1 confirm=8
CCN(CC)C(=O)c1ccc(NC(=O)COc2ccc(-c3nn(C)c(=O)c4ccccc34)cc2)cc1 | -13 | 3 | -7 | 13 | 32* | 0 | . | LYPLA2 conf=31*
COC(=O)C(Cc1ccc(N(CCCl)CCCl)cc1)N=Cc1ccccc1O (centres undefined) | 6 | 2 | 3 | 2 | 9 | 1 | .
CCN1/C(=C\C=C\C2=[N+](CC)c3ccccc3C2(C)C)C(C)(C)c2ccccc21 | -352 | -373 | 145* | -160 | -339 | -243 | 101*
Cc1ccc(Cn2nnnc2CN2CCC(n3nnc4cc(C)ccc43)CC2)cc1 | 0 | -2 | -4 | -1 | 27* | -7 | . | LYPLA2 conf=24
O=C(CN1CC=C(c2ccccc2)CC1)Nc1cc(Cl)ccc1Cl | 0 | -5 | 0 | -3 | -2 | 9 | .
CCCCn1c(N)c(C(=O)OCC2CCCO2)c2nc3ccccc3nc21 (centres undefined) | 81* | 10 | 69* | -2 | -4 | 5 | -10 | GSTO1 confirm=6
COc1ccc(N2C(=O)NC(=O)/C(=C\c3ccc([N+](=O)[O-])s3)C2=O)cc1 | 32 | 16 | -44 | -6 | -3 | -5 | .
CC(C)CCn1c(N)c(C(=O)OCC2CCCO2)c2nc3ccccc3nc21 (centres undefined) | 88* | 2 | 72* | 1 | 5 | 6 | -21 | GSTO1 confirm=6
NP(=O)(OCCCCc1ccccc1)Oc1ccccc1Cl (centres undefined) | 6 | -3 | 6 | 19* | 25 | 41* | . | LYPLA1 conf=9
COc1cc2c(cc1OC)-c1c(OC)c(OC)cc3c1C(C2)N(C)CC3 (centres undefined) | 70* | 0 | 47* | 0 | 2 | 2 | 26* | GSTO1 confirm=78*
C[C@]12C[C@@H](O)[C@H](O)CC1=CCC1C2CC[C@@]2(C)C1CC[C@@H]2O (some centres undefined) | . | . | 1 | . | . | . | .
O=C(Nc1ccc2ccccc2c1)c1nn(C23CC4CC(CC(C4)C2)C3)cc1Br | -2 | -7 | -4 | -8 | -10 | -14 | .
CC(C)OCCCNC(=O)c1c(N)n(CC2CCCO2)c2nc3ccccc3nc12 (centres undefined) | 24 | 7 | -4 | 0 | -3 | -1 | .
CCCCCn1c(N)c(C(=O)NCc2cccs2)c2nc3ccccc3nc21 | 60* | 5 | 65* | -2 | 8 | 10 | -12 | GSTO1 confirm=5
SMILES | GSTO1 inh | Fam108B counter | PAD4 inh | LYPLA1 counter | LYPLA2 counter | PME-1 primary | PAD4 confirm | others
COc1cc2c(cc1OC)-c1c3c(cc4c1[C@@H](C2)N(C)CC4)OCO3 | 79* | 3 | 57* | 0 | -1 | 0 | -9 | GSTO1 confirm=70*
CCOc1ccccc1-n1c(O)c(C=Nc2ccc(N(CC)CC)cc2)c(=O)[nH]c1=O | 54* | -1 | 38* | -1 | -1 | 5 | 3 | GSTO1 confirm=5
Cc1ccc(C)c(NC(=O)CCNC(=O)N2C[C@H]3C[C@@H](C2)c2cccc(=O)n2C3)c1 | 1 | -2 | -1 | 0 | 6 | 5 | .
CCCCn1c(NS(=O)(=O)c2ccc(C)cc2)c(C(=O)OCC)c2nc3ccccc3nc21 | 82* | 3 | 66* | 3 | 9 | 5 | -3
CC(=O)OC1N=C(c2ccccc2)c2cc(Br)ccc2N(C)C1=O (centres undefined) | -1 | 2 | -3 | -1 | 4 | 0 | .
CCOc1cccc(OCC)c2c(C)[n+](CC3CCCO3)c(C)c1-2 (centres undefined) | 29 | 5 | 15* | 3 | -2 | 5 | -6
Cc1cc(=O)oc2cc3c(cc12)CCCN3 | 1 | -4 | -4 | 2 | -1 | -1 | .
COC(=O)C1=C(c2ccc(OC)c(OC)c2)C[C@@H]2CC[C@H]1N2C(=O)NCc1ccco1 | . | . | 0 | -5 | 0 | 0 | .
COc1cc(C(c2c(C)[nH]n(-c3ccccc3)c2=O)c2c(C)[nH]n(-c3ccccc3)c2=O)cc(OC)c1OC | 79* | -1 | 69* | 3 | 6 | 6 | 4
CCCCCn1c(N)c(C(=O)NCCN2CCOCC2)c2nc3ccccc3nc21 | 4 | 8 | -3 | 2 | -6 | 10 | .
Oc1c(Cl)c(Cl)c(Cl)c(Cl)c1Cl | -17 | -3 | 0 | 9 | 28* | 19 | . | LYPLA2 conf=34*
COc1cccc(NC2=NCCCS2)c1 | 1 | -2 | 0 | 1 | 4 | -1 | .
O=C(O)C(Cl)(Cl)Cl | 5 | -4 | -3 | -5 | -4 | -3 | .

From PubChem
